PP5 primary: blocks human protein phosphatase 5 activity; P53041; purified PP5c, OMFP substrate fluorescence; inhibition, % at 6.7 µM; hit rate 0.18% among 320,000; AID 1987;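 active means inhibition above the campaign's mean inhibition across all tested compounds plus 3 SD, cut at about 9.5% in these data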;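 further: 0% = DMSO only and 100% = 100 µM cantharidin control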
PP1 counter: counter-screen for PP5 inhibitors: inhibitors of human PP1-alpha; purified PP1alpha, OMFP fluorescence; hit rate 0.9% among 320,000; AID 2235; inhibition, % at 6.7 µM; P62136;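 active means inhibition above the mean inhibition of all tested compounds plus 3 SD, computed separately for each screening campaign, cut at about 15% in these data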
pPAFAH FP inh: pPAFAH (human) enzyme inhibition | recombinant pPAFAH, FP-rhodamine probe fluorescence polarization | inhibition, % at 3.39 µM | hit rate 1.5% among 330,000;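 active means inhibition above the mean inhibition across the screen plus 3 SD, cut at about 25% in these data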;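 further: inhibitors block binding of the rhodamine activity-based probe so polarization drops; 0% = enzyme with DMSO and 100% = wells lacking pPAFAH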
Target sequence (Q13093 whole entry, looked up): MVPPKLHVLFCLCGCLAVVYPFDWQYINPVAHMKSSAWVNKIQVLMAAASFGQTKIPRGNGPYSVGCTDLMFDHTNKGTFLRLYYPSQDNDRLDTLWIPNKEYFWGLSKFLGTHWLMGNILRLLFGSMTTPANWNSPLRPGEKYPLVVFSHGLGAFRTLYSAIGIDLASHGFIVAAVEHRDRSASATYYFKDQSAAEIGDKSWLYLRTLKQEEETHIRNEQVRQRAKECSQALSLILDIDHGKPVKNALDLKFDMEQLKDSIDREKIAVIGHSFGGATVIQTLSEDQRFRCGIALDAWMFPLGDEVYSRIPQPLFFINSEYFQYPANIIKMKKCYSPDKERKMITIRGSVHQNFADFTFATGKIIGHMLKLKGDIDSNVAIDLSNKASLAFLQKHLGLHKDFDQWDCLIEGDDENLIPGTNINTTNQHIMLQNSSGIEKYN
PAFAH2 inh: PAFAH2 (human) inhibition. inhibition, % at 3.39 µM. recombinant PAFAH2, FP-rhodamine activity probe, fluorescence polarization. hit rate 0.99% among 340,000. Q99487;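 active means inhibition above the mean over all tested compounds plus 3 SD, cut at about 30% in these data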;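 further: inhibitors block probe labeling of enzyme so polarization drops; 0% = enzyme with DMSO and 100% = wells lacking PAFAH2 protein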
PAFAH1B3 inh: inhibitors of human PAFAH1B3; AID 492972; recombinant PAFAH1B3, FP-rhodamine probe, fluorescence polarization; inhibition, % at 3.39 µM; hit rate 0.28% among 340,000;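 active means inhibition above the screen-wide average of all tested compounds plus 3 SD, cut at about 25% in these data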;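 further: 0% = enzyme with DMSO only and 100% = wells lacking PAFAH1B3 protein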
PAFAH1B2 inh: PAFAH1B2 (human) inhibition. hit rate 1.2% among 340,000. recombinant PAFAH1B2, FP-rhodamine activity probe, fluorescence polarization. AID 492953. inhibition, % at 3.39 µM;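 active means inhibition above the mean of all tested compounds plus 3 SD, cut at about 24% in these data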;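 further: 0% = enzyme with DMSO and 100% = wells lacking PAFAH1B2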
PP1 confirm: confirmation of human PP1 phosphatase inhibitors. shares compounds with PP1 counter. hit rate 52% among 1,900. purified PP1alpha, OMFP substrate fluorescence. AID 2358. inhibition, % at 6.7 µM;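 active means mean PP1 inhibition above a set limit taken from the earlier primary screen, cut at about 15% in these data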
PP5 inh counter: PP5 phosphatase inhibition, counter-screen for PP1 inhibitors | shares compounds with PP1 counter | purified PP5c, OMFP fluorescence | inhibition, % at 6.7 µM | hit rate 4% among 1,900 | AID 2360;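 active means mean PP5 inhibition over triplicate wells above about 9.5% taken from the earlier PP1 screen, limit read from the data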
pPAFAH FP conf: pPAFAH (human) inhibition, confirmed. shares compounds with pPAFAH FP inh. recombinant pPAFAH, FP-Rh probe fluorescence polarization. inhibition, % at 3.39 µM. hit rate 72% among 2,300. AID 463230;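 active means mean inhibition of the triplicate above the hit cutoff set for the earlier primary screen, cut at about 25% in these data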;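 further: 0% = enzyme with DMSO and 100% = wells lacking pPAFAH enzyme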
* = called active by the depositor; · = no result shown; ! = not confirmed by another sample. Only some compounds are listed: those with a hit (about 3.4% of all), similar ones and a draw of the others.

SMILES	PP5 primary	PP1 counter	pPAFAH FP inh	PAFAH2 inh	PAFAH1B3 inh	PAFAH1B2 inh	PP1 confirm	PP5 inh counter	pPAFAH FP conf
CC(C)Sc1nc2c(cnn2-c2ccc(Cl)cc2)c(=O)[nH]1	0	-2	2	-1	0	1	·	·	·
CCCN1CCc2c(sc3nc(SC)n(-c4ccccc4)c(=O)c23)C1	-2	7	5	-5	0	4	·	·	·
COc1ccccc1CNC(=O)COC(=O)c1ccccc1SCC(=O)N1CCCC1	-2	-1	1	29	0	-1	·	·	·
CC(C)C(=O)NC(c1cccs1)c1cc([N+](=O)[O-])c2cccnc2c1O (stereo unspecified)	1	26*	84*	-4	6	-5	16*	8	79*
Cc1cc(C)c(S(=O)(=O)N2CCCCC2CCNC(=O)C(=O)NC2CC2)c(C)c1 (stereo unspecified)	0	-2	-3	4	11	4	·	·	·
COc1ccc(/C=C2/C(=O)N(c3nc4ccccc4s3)N=C2CSc2ccc(Cl)cc2)cc1	-1	31*	51*	-8	4	-7	9	0	18
CCN(CC(=O)Nc1ccccc1OC)C(=O)CSCC(=O)Nc1cccc(C)c1	·	·	·	5	5	2	·	·	·
O=C(NCc1ccc(F)cc1)c1cccc2c1C(=O)c1ccc(N3CCOCC3)cc1S2(=O)=O	3	-4	0	6	-3	-3	·	·	·
CC1(C2CC2)NC(=O)N(CC(=O)Nc2ccc(F)cc2F)C1=O (stereo unspecified)	2	-1	3	-1	1	0	·	·	·
N[C@@H](Cc1cc(I)c(Oc2ccc(O)c(I)c2)c(I)c1)C(=O)O	1	28*!	69*!	27	3	7	15	-6	71*
O=C(O)CSCC(=O)N(Cc1ccccc1)c1nc(-c2ccccc2)c(-c2ccccc2)s1	6	26*	54*	-6	3	23	19*	-1	54*
O=C(NN1C(=O)/C(=C/C=C/c2ccco2)SC1=S)c1ccccc1O	0	33*	78*	59*	26*	19	14	-3	67*
CC1CCCN(S(=O)(=O)c2ccc(NC(=O)C3CC(=O)N(c4ccccc4)C3)cc2)C1 (stereo unspecified)	5	7	-4	3	-5	1	·	·	·
CCOC(=O)CSc1nnc(-c2ccccc2NC(=O)c2ccccc2)o1	1	-3	3	-23	-3	1	·	·	·
CCN(Cc1ccccc1)C(=O)CCS(=O)(=O)c1cc2c(cc1Cl)NC(=O)CO2	0	-3	2	0	-3	2	·	·	·
O=C(Cn1c(=O)n(Cc2ccco2)c(=O)c2c3c(sc21)CCCCC3)c1ccccc1	3	25*	37*	18	1	-1	16*	-1	11
O=c1onc(-c2ccc(Cl)cc2Cl)n1-c1cccnc1	-2	-2	3	2	8	4	·	·	·
Cc1ccc(C(NC(=O)C(C)C)c2cc([N+](=O)[O-])c3cccnc3c2O)cc1 (stereo unspecified)	5	26*	54*	17	17	5	20*	-1	74*
Cc1ccccc1C(=O)Nc1cccc(C(=O)N/N=C/c2cc(Cl)cc([N+](=O)[O-])c2O)c1	2	19*	38*	6	-9	3	18*	-4	42*
COc1cc(/C=C/C(=O)OCC(=O)N2CCC(Cc3ccccc3)CC2)ccc1O	5	3	12	14	6	-2	·	·	·
COc1cccc(OCC(O)CN2CCN(C)CC2)c1 (stereo unspecified)	-2	-3	-4	-5	5	0	·	·	·
O=C(O)C1Nc2c(O)cc(Cl)c([N+](=O)[O-])c2C2C=CCC12 (stereo unspecified)	1	42*	90*	77*	63*	51*	6	-3	39*
Cc1ccc(NC(=O)COc2cccc(/C=C3\SC(=S)N(CCC(=O)O)C3=O)c2)cc1Cl	1	39*	40*	6	1	5	14	4	27*
COCCN(C(=O)COC(=O)c1cc2c(s1)CCC2)c1c(N)n(Cc2ccccc2)c(=O)[nH]c1=O	-2	18*	56*	57*	10	9	5	-5	34*
N=C1/C(=C\c2ccc(-c3cccc(C(=O)O)c3)o2)C(=O)N=C2SC=C(c3ccccc3)N12	1	45*	55*	35*	29*	31*	32*	-2	49*
SMILES	PP5 primary	PP1 counter	pPAFAH FP inh	PAFAH2 inh	PAFAH1B3 inh	PAFAH1B2 inh	PP1 confirm	PP5 inh counter	pPAFAH FP conf
COc1ccc(CNc2oc(-c3cccc4ccccc34)nc2C#N)cc1	2	-3	-1	-7	2	-3	·	·	·
Oc1ccc(/C=N/Nc2ccc(Cl)nn2)c(O)c1O	2	18*	57*	29	16	1	38*	-6	12
CN(C)c1ccc(C=c2c3cc(O)ccc3n3c2cc(-c2ccccc2)[n+]3C)cc1	·	·	·	-38	8	-10	·	·	·
NS(=O)(=O)c1ccc(CCNS(=O)(=O)c2ccc(Cl)nc2)cc1	0	-2	4	6	2	5	·	·	·
COc1ccccc1N=Nc1ccc(O)c2ncccc12	7	19*	44*	6	18	6	16*	5	25*
O=C(Nc1ccccc1)c1ccc2nc(-c3ccco3)c(-c3ccco3)nc2c1	5	21*	66*	27	21	13	7	-1	22
CNc1ccc(/C=C(\CCC(=O)O)c2nc3ccccc3s2)cc1[N+](=O)[O-]	1	32*	49*	15	-2	96*	24*	-5	38*
Cc1cc(N2CCOCC2)ccc1/C=C1\NC(=O)N(CC(=O)Nc2ccc(F)cc2)C1=O	2	9	4	-6	4	-5	·	·	·
CCCCCCCC/C=C\CCCCCCCC(=O)NCCc1ccc(O)c(O)c1	15*	16*	70*	-27	12	8	8	2	62*
COc1ccccc1/C=C/C(=O)Nc1ccc2c(c1)OCCO2	3	-1	8	0	6	2	·	·	·
CC1=Nc2nc(N3CCCCC3)c(C#N)c3c4c(nc(c23)N1)N(c1ccc(C(C)C)cc1)C(=O)C4	1	20*	63*	10	11	6	16*	-1	29*
